The list is not random: actives were taken first. Their share in the collection is about 2.4%.
MEKK3 PB1 HTS – MEKK3-MEK5 PB1 interaction, increase or decrease. Q99759. actives 1.4% (n = 290,000). binding response (% of control), % at 10 µM. bead-based flow cytometry, Alexa488-MEK5 binding to MEKK3; actives lie on both sides; 0 = blocked by unlabeled MEK5, 100 = vehicle. AID 1529;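 active means binding response more than 3 SD above or below the average of its plate-row segment, actives on both sides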;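 further: Alexa488 bead fluorescence after subtracting the streptavidin-only scavenger bead signal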
Target sequence (Q99759 whole entry, looked up): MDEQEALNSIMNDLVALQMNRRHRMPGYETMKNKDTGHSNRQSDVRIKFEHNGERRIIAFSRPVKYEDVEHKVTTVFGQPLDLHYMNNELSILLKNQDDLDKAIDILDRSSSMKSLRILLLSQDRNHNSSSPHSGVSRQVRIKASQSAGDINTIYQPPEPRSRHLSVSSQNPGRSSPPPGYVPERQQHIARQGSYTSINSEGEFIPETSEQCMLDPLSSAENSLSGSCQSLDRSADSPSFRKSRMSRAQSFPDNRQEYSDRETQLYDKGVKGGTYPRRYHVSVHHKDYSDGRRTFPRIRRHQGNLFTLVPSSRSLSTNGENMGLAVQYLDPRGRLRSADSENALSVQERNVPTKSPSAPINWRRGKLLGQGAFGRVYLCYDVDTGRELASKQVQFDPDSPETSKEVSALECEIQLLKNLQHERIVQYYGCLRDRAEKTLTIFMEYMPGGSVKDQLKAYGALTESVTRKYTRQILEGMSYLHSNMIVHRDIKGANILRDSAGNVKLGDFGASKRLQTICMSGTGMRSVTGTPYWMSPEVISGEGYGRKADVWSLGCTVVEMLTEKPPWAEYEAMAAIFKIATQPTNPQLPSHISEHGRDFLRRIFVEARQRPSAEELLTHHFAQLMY
Arbovirus inh – antivirals against arbovirus infection | arbovirus infection cell-based antiviral screen | inhibition, % at 10 µM | actives 0.37% (n = 200,000) | AID 1251; in the data active means inhibition above about 30%
Pf gamet viab – kills late stage P. falciparum gametocytes; P. falciparum stage V gametocytes, ATP luminescence, 24 h; inhibition, % at 10.9 µM; actives 0.065% (n = 150,000); AID 743093;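 active means inhibition above the mean plus 3 SD of compounds within the control limits, set per campaign, cut at about 38% in these data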;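 further: 0% = DMSO wells and 100% = medium only without gametocytes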
MEKK2wt PB1 HTS – raises or lowers MEK5 binding to wildtype human MEKK2 PB1 domain. Q9Y2U5. bead flow cytometry, Alexa488-MEK5 binding to MEKK2 WT; actives lie on both sides. binding response (% of control), % at 10 µM. actives 1.1% (n = 290,000). AID 1531; in the data active means binding response below about 67% or above about 130%
MEKK2 mut-MEK5 – signal of MEK5 binding to mutant human MEKK2 PB1 domain; actives 0.35% (n = 290,000); bead flow cytometry, Alexa488-MEK5 binding to MEKK2 mutant; AID 1530; percent response, % at 10 µM; in the data active means percent response above about 24%, passing the limit was not always enough
MEKK2wt confirm – raises or lowers MEK5 binding to wildtype human MEKK2, retest | shares compounds with MEKK3 PB1 HTS | bead flow cytometry, Alexa488-MEK5 binding to MEKK2 WT; actives lie on both sides | binding response (% of control), % at 10 µM | actives 2.4% (n = 5,900) | AID 1892; in the data active means binding response below about 16% or above about 210%; inactive means in between
MEKK2mut confirm – signal of MEK5 binding to mutant human MEKK2, retest | shares compounds with MEKK3 PB1 HTS | bead flow cytometry, Alexa488-MEK5 binding to MEKK2 mutant | percent response, % at 10 µM | actives 2% (n = 5,900) | AID 1893; in the data active means percent response mostly above about 71%, no sharp cut-off; inactive means mostly below about 38%;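 further: higher means compound restores mutant binding toward wildtype level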
MEKK3 confirm – MEKK3-MEK5 PB1 inhibition, single concentration confirmation. bead flow cytometry, Alexa488-MEK5 binding to MEKK3; hits give low values. actives 1.8% (n = 5,900). binding response (% of control), % at 10 µM. shares compounds with MEKK3 PB1 HTS;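 active means binding response below 72% of control, or above a set upper limit, though filed actives all read lower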;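 further: 100% = DMSO only wells and 0% = binding blocked by excess unlabeled MEK5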
* = called active by the depositor; . = not tested or not shown; [ ] = remark or other dose.

SMILES	MEKK3 PB1 HTS	Arbovirus inh	Pf gamet viab	MEKK2wt PB1 HTS	MEKK2 mut-MEK5	MEKK2wt confirm	MEKK2mut confirm	MEKK3 confirm
CCOC(=O)c1c(NC(=O)c2cccs2)sc2c1CCCC2	1.0*[inhibitor]	21	5	-1.0*[inhibitor]	-9	98	6	98
CN(c1ccccc1)S(=O)(=O)c1cccc(NC(=O)CN2CCCc3ccccc32)c1	99	.	-4	98	-1	.	.	.
CCCCc1c(O)nc2sc3cc(OC)ccc3n2c1=O	103	6	-4	105	4	.	.	.
CC1CN(C(=O)Cn2cc(SCC(=O)N3CCOCC3)c3ccccc32)CC(C)O1 (centres undefined)	1.0*[inhibitor]	.	.	-2.0*[inhibitor]	-15	109	5	110
CC(=O)NCCC(=O)Nc1nc2ccc(Oc3ccccc3)cc2s1	103	.	.	103	-1	.	.	.
Cc1cc(NC(=O)CCC(=O)N(c2ccccc2)C(C(=O)NC2CCCC2)c2ccccc2)no1 (centres undefined)	113	3	-19	101	27*	100	1	104
Nc1c(Cl)ncnc1N/N=C/c1ccc(O)cc1	51*[inhibitor]	.	-31	53*[inhibitor]	-11	91	0	89
Fc1ccccc1/C=C/c1ccc2ccccc2n1	130*	-27	7	108	5	101	-4	99
COc1ccc(S(=O)(=O)N2CCC(C(=O)NC3CCCCC3C)CC2)cc1 (centres undefined)	97	.	.	94	0	.	.	.
O=C1NNC(c2ccccc2)=N/C1=C\c1ccco1	57	.	-7	44*[inhibitor]	-35	100	5	103
CCOc1c([N+](=O)[O-])cc2c(C)c(C(=O)N3CCN(C)CC3)oc2c1OCC	105	.	.	108	6	.	.	.
O=C(NCc1ccc(Cl)cc1)C1CCC(=O)N(C2CCCCCC2)C1 (centres undefined)	109	.	.	110	7	.	.	.
CCN(CC)S(=O)(=O)c1ccc(N2CCOCC2)c(NC(=O)c2cc(=O)[nH]c3ccccc23)c1	69*[inhibitor]	1	27	86	-9	108	9	105
CC(C(=O)c1ccc(-c2ccccc2)cc1)[n+]1cccc(NC(=O)c2ccccc2)c1 (centres undefined)	108	.	-27	224*	62*	195	51	106
O=C(O)c1ccc(N2CC3CC(C2)c2cccc(=O)n2C3)c(NC(=S)Nc2ccc(Cl)cc2Cl)c1 (centres undefined)	65*[inhibitor]	3	-9	17*[inhibitor]	-30	91	-7	95
O=S(=O)([O-])CCC[n+]1c(SCCCS(=O)(=O)O)sc2ccc(Cl)cc21	98	0	-10	101	-2	.	.	.
CC(=O)/C(N=Nc1c(C)n(C)n(-c2ccccc2)c1=O)=C(\C)O	101	4	-18	97	-4	.	.	.
Cc1ccc(C(=O)N/C(=C\c2ccc(Br)cc2)c2nc(=S)[nH][nH]2)cc1	97	-33	.	65*[inhibitor]	-10	82	-15	96
CCc1ccc(C(=O)CSc2nc(C)cc(=O)[nH]2)cc1	97	-3	12	102	-5	.	.	.
Cc1ccc(S(=O)(=O)Nc2ccc3c(c2)OCCO3)c(C)c1NS(C)(=O)=O	105	.	.	105	3	.	.	.
Cn1nc(C(F)(F)F)c(-c2ccccc2)c1NC(=O)c1nccnc1C(=O)O	92	.	-26	92	-12	.	.	.
O=C(CNC(=O)C(c1ccccc1)c1ccccc1)N/N=C/c1cccnc1	96	.	-2	98	-5	.	.	.
COCc1cc(C)nc(OCC(=O)N/N=C/c2ccccc2O)c1C#N	92	-11	.	85	188*	98	0	99
COc1ccc(CCNc2nc(C)nc3c2nnn3Cc2ccccc2)cc1OC	107	.	0	106	5	.	.	.
CC(=O)CSc1nnc2c3ccccc3nc(C(C)(C)C)n12	73*[inhibitor]	-14	-4	63*[inhibitor]	-15	101	-4	101
SMILES	MEKK3 PB1 HTS	Arbovirus inh	Pf gamet viab	MEKK2wt PB1 HTS	MEKK2 mut-MEK5	MEKK2wt confirm	MEKK2mut confirm	MEKK3 confirm
O=C(CSc1n[nH]c(=O)n1Cc1ccco1)c1ccc(F)cc1	131*	.	13	133	28	108	6	104
CN(CC(=O)NCc1cccs1)S(=O)(=O)c1cccc2nsnc12	2.0*[inhibitor]	10	17	3.0*[inhibitor]	-21	107	7	103
C#CCOCCOCCOCCNc1nc(N2CCN(C(=O)[C@H](CCCCN)n3cc([C@@H](N)CC(C)C)nn3)CC2)nc(N2CCN(C(=O)[C@H](CCCCN)n3cc([C@@H](N)CC(C)C)nn3)CC2)n1	96	0	.	136*	23	125	12	98
Cc1nn2c(NCCCN(C)C)c3c(nc2c1-c1ccccc1)CCC3	107	-27	.	173*	34*	157	42	106
CCOC(=O)c1c(NC(=O)c2cccs2)sc2c1CCC2	88	1	25	92	-1	.	.	.
COc1ccc(OC)c(C(=O)NC(CC(N)=O)c2ccc(N3CCCCCC3)c([N+](=O)[O-])c2)c1 (centres undefined)	102	.	-23	101	5	.	.	.
Cc1c(C(=O)NCCc2ccccc2)oc2ccc(S(=O)(=O)N3CCOCC3)cc12	125*	-2	.	116	6	104	2	102
COc1ccc(C(CCN2CCCC2)c2c(O)cc(OC)cc2OC)cc1 (centres undefined)	117	.	.	149*	9	158	31	108
COc1ccnc(-n2cccc2/C=N/O)c1C#N	101	-2	.	99	-1	.	.	.
Cc1nn(CCC(=O)NNC(=S)Nc2ccc(F)cc2)c(C)c1Br	129*	-9	6	104	0	102	3	102
O=c1c(/C=C(\O)c2ccc(F)cc2)nc2ccccc2n1-c1ccccc1	83	-6	-31	45*[inhibitor]	1	66	-21	94
COC(=O)c1ccc(C2c3c(oc4ccc(Cl)cc4c3=O)C(=O)N2CCN2CCOCC2)cc1 (centres undefined)	131*	.	2	128	28	99	3	102
CN1CCS/C1=C/C=C1/SC(=S)N(Cc2ccccc2)C1=O	95	-4	-8	69	-2	.	.	.
Cc1ccccc1NC(=O)C1(NC(=O)c2cccc(N3C(=O)CSC3c3ccccc3)c2)CCCCC1 (centres undefined)	122*	-2	.	103	6	103	1	101
COc1ccc(C(OC(=O)c2ccco2)C(=O)NC(C)(C)C)cc1 (centres undefined)	139*	5	-15	120	6	98	-6	101
CCN(CC)S(=O)(=O)c1ccc(C(=O)/C=C/c2ccc(-c3ccc([N+](=O)[O-])cc3)o2)cc1	87	.	7	37*[inhibitor]	-12	65	-15	85
